Structures are written as SMILES. Values joined by “and” are separate entries in the source; they are usually repeats but may differ in a detail not shown here. Equal entries are not always repeated. Inconclusive results are not listed. Unmarked numbers belong to inactive results. Calls follow the shape of the dose curve; as a rule, active = well fitted cell-killing curve with a large enough effect; inconclusive = small, poorly fitted or top-dose-only effect, or effect the other way; inactive = flat fitted curve, though single readings scatter.
% is scaled to controls: 0 for no effect and ±100 for the full control effect.

The test is described as follows: qHTS assay for cell viability of HEK293 cells (AID 743288). Also: nearly all actives have a fitted effect of over 50% in size. The conditions noted are these: ATP luminescence (CellTiter-Glo), 18 h, active compounds read low. The source says:
National Center for Advancing Translational Sciences [NCATS]
NIH Chemical Genomics Center [NCGC]
U.S. Environmental Protection Agency [EPA]
National Institutes of Environmental Health Sciences [NIEHS]
National Toxicology Program [NTP]
U.S. Food and Drug Administration [FDA]
The CellTiter-Glo Luminescent Cell Viability Assay (Promega, Madison, WI) is a homogeneous method to determine the number of viable cells in culture based on quantitation of the ATP present, which signals the presence of metabolically active cells. This cell viability assay was used to screen environmental chemicals in the Hek293 cell line.
Tox21 Assay Protocol Summary:
Cell viability after compound treatment was measured using a luciferase-coupled ATP quantitation assay (CellTiter-Glo viability assay, Promega, Madison, WI) in parental HEK293 cells. Total intracellular ATP content corresponds to the number of metabolically competent cells after compound treatment. The cells were dispensed at 2,000 cells/5 uL/well in 1,536-well white/solid bottom assay plates using a Flying Reagent Dispenser (Aurora Discovery, San Diego, CA). The cells were incubated a minimum of 5 h at 37 C, followed by the addition of 23 nL of compounds dissolved in DMSO, positive controls or DMSO only using a pintool work station (Kalypsys, San Diego, CA). The assay plates were incubated for 18 h at 37 C, followed by the addition of 5 uL/well of CellTiter-Glo reagent. After 30 min incubation at room temperature, the luminescence intensity of the plates was measured using a ViewLux plate reader (PerkinElmer, Shelton, CT).
On the technique in general: qHTS replaces the single test concentration by a dilution series.
Turning to `CCBr`, the max response is -3.34%. For the compound `ClCCOCCCl`, the max response was -0.0116%.

In the case of `O=c1ccc(=O)[nH][nH]1`, the max response was 3.74% and 5.95%. Then `CC(C)C#N`, with 0.536%; and `Oc1cc(Cl)c(Cl)c(Cl)c1`, with -15.1%. Next, `Cc1cc(C)cc(OP(=O)(Oc2cc(C)cc(C)c2)Oc2cc(C)cc(C)c2)c1`: -21.5%. For the compound `Oc1cc(Cl)ccc1Cl`, the max response was 5.28% and -9.5%.

Consider `Nc1cc(Cl)ccc1Cl`, for which the max response is 7.64%. Next, `O=C(O)c1cccc(Cl)c1`: -0.932%. Then `Cc1ccc([N+](=O)[O-])cc1`, with 0.535%; and `O=[N+]([O-])c1ccccc1-c1ccccc1`, with 0.829%; and `Nc1cccc(Cl)c1`, with -8.5%. Next, `ClCC(Cl)CCl`: -3.69% and -5.22%; `ClC=CCl`: -11.1%. As for `ClCCBr`, the max response is -0.276%. `C=CC(=O)OCCN(C)C`: the max response was -6.86%. Take `C(CCOCC1CO1)COCC1CO1` (stereo not given): the max response is -15.1%. Then `C=C(Cl)CSC(=S)N(CC)CC`, with 5.22%; and `C/C=C/C=O`, with 5.69%; and `ClCC(Cl)Cl`, with -18.4%.

As for `C=CC=O`, the max response is -14.3%. As to `O=[N+]([O-])c1cccc2c([N+](=O)[O-])cccc12`, the max response was -6.41%. Next, `Nn1cnnc1`: -1.3%. With `O=C(O)c1cc(Cl)ccc1Cl`, the max response was -1.88%. Then `Clc1cccc(Cl)c1Cl`, with -5.25% and -0.775%. `CC1CC(=O)O1` (stereo not given): the max response is -7.61%. Then `CCCCCC[N+](=O)[O-]`, with 7.41%. As to `CC(C)Br`, the max response was -0.407%. Consider `Cl/C=C/CCl`, for which the max response was 2.26%. Then `CC(Cl)(Cl)Cl`, with 6.17% and -1.09%; and `Nc1ccccc1-c1ccccc1`, with 3.8%. Then `CCCC[N+](=O)[O-]`, with -6.09%.

In the case of `CC(C)(C)C(O)(CCc1ccc(Cl)cc1)Cn1cncn1` (stereo not given), the max response is -1.87% and -20%. Regarding `O=[N+]([O-])c1ccc(Cl)cc1`, the max response was 7.34% and -5.17%.

For the compound `CCOC(=O)C1OC1(C)c1ccccc1` (stereo not given), the max response is 7.29%. Next, `CCCCC(=O)Cl`: 5.94%; `c1ccc(P(c2ccccc2)c2ccccc2)cc1`: -11.3%; `Clc1ccc(Cl)c(Cl)c1`: 9.56% and -10%. Then `O=C(O)C(Br)CBr` (stereo not given), with -8.07%; and `CCCCOC(C)=O`, with -4.32%.

These data come from PubChem BioAssay (NCATS).
